Results from PubChem BioAssay AID1159580 (chemical genetic matrix, 2015).
Screen size: about 5,500 compounds; about 2,000 (36%) were called active. About 18% were inconclusive and are not listed. Cut-off read from the data, not from the text of the source: active = normalized growth mostly below about 0.91 (no sharp cut-off); inconclusive = no clear call, values can overlap the other calls; inactive = mostly above about 0.92. The list shows a part of the results.

Assay: chemical genetic growth profiling, strain panel (AID 1159580);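 note: tested at 20 µM; growth read once vehicle control cultures reached saturation at 30 °C; 1 = growth at the plate median or of vehicle wells; lower values mean less growth of the strain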
Conditions: growth OD

Measured: normalized growth

C=CCSCC1Nc2cc(Cl)c(S(N)(=O)=O)cc2S(=O)(=O)N1 (configuration not stated)
inactive: S. cerevisiae deletion strains, locus YJR075W, strain HOC1, active compounds read low 1.01 | S. cerevisiae deletion strains, locus YKL009W, strain mrt4, active compounds read low 1.02 | S. cerevisiae deletion strains, locus YKL068W, active compounds read low 1.02 | S. cerevisiae deletion strains, locus YKL085W, strain MDH1 (second series), active compounds read low 1 | S. cerevisiae deletion strains, locus YKL085W, strain MDH1, active compounds read low 1 | S. cerevisiae deletion strains, locus YKL160W, strain elf1, active compounds read low 0.994 | S. cerevisiae deletion strains, locus YKL190W, strain CNB1, active compounds read low 1.01 | S. cerevisiae deletion strains, locus YKR001C, strain vps1, active compounds read low 1.02 | S. cerevisiae deletion strains, locus YKR026C, strain gcn3, active compounds read low 1 | S. cerevisiae deletion strains, locus YKR091W, strain srl3, active compounds read low 1 | S. cerevisiae deletion strains, locus YLL001W, strain dnm1, active compounds read low 0.997 | S. cerevisiae deletion strains, locus YLL026W, active compounds read low 0.998 | S. cerevisiae deletion strains, locus YLL041C, strain sdh2, active compounds read low 1 | S. cerevisiae deletion strains, locus YLR027C, strain aat2, active compounds read low 0.996 | S. cerevisiae deletion strains, locus YLR039C, strain RIC1, active compounds read low 1.02 | S. cerevisiae deletion strains, locus YLR058C, strain SHM2, active compounds read low 1.01 | S. cerevisiae deletion strains, locus YLR102C, strain apc9, active compounds read low 1.04 | S. cerevisiae deletion strains, locus YLR113W, strain HOG1, active compounds read low 1.06 | S. cerevisiae deletion strains, locus YLR221C, strain rsa3, active compounds read low 0.988 | S. cerevisiae deletion strains, locus YLR258W, strain gsy2, active compounds read low 0.998 | S. cerevisiae deletion strains, locus YLR262C, strain YPT6 (second series), active compounds read low 0.989 | S. cerevisiae deletion strains, locus YLR262C, strain YPT6, active compounds read low 1.04 | S. cerevisiae deletion strains, locus YLR268W, strain sec22, active compounds read low 1.02 | S. cerevisiae deletion strains, locus YLR320W, strain mms22, active compounds read low 0.985 | S. cerevisiae deletion strains, locus YLR330W, strain CHS5, active compounds read low 1.01 | S. cerevisiae deletion strains, locus YLR342W, strain FKS1 (second series), active compounds read low 0.996 | S. cerevisiae deletion strains, locus YLR342W, strain FKS1, active compounds read low 1.01 | S. cerevisiae deletion strains, locus YLR357W, strain rsc2, active compounds read low 0.991 | S. cerevisiae deletion strains, locus YLR370C, strain arc18, active compounds read low 1 | S. cerevisiae deletion strains, locus YLR371W, strain rom2, active compounds read low 1.02 | S. cerevisiae deletion strains, locus YLR384C, strain iki3, active compounds read low 1 | S. cerevisiae deletion strains, locus YLR418C, strain cdc73, active compounds read low 1.04 | S. cerevisiae deletion strains, locus YML016C, strain PPZ1, active compounds read low 1.01 | S. cerevisiae deletion strains, locus YML032C, strain rad52, active compounds read low 1.03 | S. cerevisiae deletion strains, locus YML120C, strain ndi1, active compounds read low 1 | S. cerevisiae deletion strains, locus YML124C, strain tub3, active compounds read low 1.02 | S. cerevisiae deletion strains, locus YMR058W, strain fet3, active compounds read low 0.998 | S. cerevisiae deletion strains, locus YMR078C, strain ctf18, active compounds read low 1.03 | S. cerevisiae deletion strains, locus YMR125W, strain sto1, active compounds read low 0.998 | S. cerevisiae deletion strains, locus YMR129W, active compounds read low 1 | S. cerevisiae deletion strains, locus YMR205C, strain PFK2, active compounds read low 0.995 | S. cerevisiae deletion strains, locus YMR223W, strain ubp8, active compounds read low 1.02 | S. cerevisiae deletion strains, locus YMR231W, strain pep5, active compounds read low 1 | S. cerevisiae deletion strains, locus YMR263W, strain SAP30, active compounds read low 1.02 | S. cerevisiae deletion strains, locus YMR307W, strain GAS1, active compounds read low 1.1 | S. cerevisiae deletion strains, locus YNL067W, strain RPL9B, active compounds read low 1.01 | S. cerevisiae deletion strains, locus YNL071W, strain lat1, active compounds read low 0.999 | S. cerevisiae deletion strains, locus YNL128W, strain TEP1, active compounds read low 1.01 | S. cerevisiae deletion strains, locus YNL153C, strain GIM3, active compounds read low 1.01 | S. cerevisiae deletion strains, locus YNL183C, strain NPR1, active compounds read low 0.977 | S. cerevisiae deletion strains, locus YNL209W, strain ssb2, active compounds read low 0.999 | S. cerevisiae deletion strains, locus YNL233W, strain BNI4, active compounds read low 0.998 | S. cerevisiae deletion strains, locus YNL248C, strain rpa49, active compounds read low 0.989 | S. cerevisiae deletion strains, locus YNL250W, strain rad50, active compounds read low 1.03 | S. cerevisiae deletion strains, locus YNL271C, strain bni1, active compounds read low 1.03 | S. cerevisiae deletion strains, locus YNL298W, strain CLA4, active compounds read low 1.04 | S. cerevisiae deletion strains, locus YNL307C, strain MCK1, active compounds read low 1.01 | S. cerevisiae deletion strains, locus YNL322C, strain KRE1 (second series), active compounds read low 0.995 | S. cerevisiae deletion strains, locus YNL322C, strain KRE1, active compounds read low 1.01 | S. cerevisiae deletion strains, locus YNR049C, strain mso1, active compounds read low 0.998 | S. cerevisiae deletion strains, locus YNR052C, strain pop2, active compounds read low 1.03 | S. cerevisiae deletion strains, locus YOL006C, strain TOP1, active compounds read low 1.03 | S. cerevisiae deletion strains, locus YOL012C, strain htz1 1.06 | S. cerevisiae deletion strains, locus YOL147C, strain pex11, active compounds read low 1.02 | S. cerevisiae deletion strains, locus YOR001W, strain rrp6, active compounds read low 0.977 | S. cerevisiae deletion strains, locus YOR061W, strain CKA2, active compounds read low 1.01 | S. cerevisiae deletion strains, locus YOR069W, strain VPS5, active compounds read low 1.01 | S. cerevisiae deletion strains, locus YOR070C, strain gyp1, active compounds read low 1 | S. cerevisiae deletion strains, locus YOR080W, strain dia2, active compounds read low 1 | S. cerevisiae deletion strains, locus YOR083W, strain WHI5, active compounds read low 0.999 | S. cerevisiae deletion strains, locus YOR106W, strain vam3, active compounds read low 0.985 | S. cerevisiae deletion strains, locus YOR136W, strain idh2, active compounds read low 1.03 | S. cerevisiae deletion strains, locus YOR144C, strain elg1, active compounds read low 1.02 | S. cerevisiae deletion strains, locus YOR184W, strain ser1, active compounds read low 1.03 | S. cerevisiae deletion strains, locus YOR231W, strain MKK1, active compounds read low 1.03 | S. cerevisiae deletion strains, locus YOR265W, strain rbl2, active compounds read low 1.03 | S. cerevisiae deletion strains, locus YOR270C, strain vph1, active compounds read low 0.974 | S. cerevisiae deletion strains, locus YOR290C, strain snf2, active compounds read low 0.987 | S. cerevisiae deletion strains, locus YOR316C, strain cot1, active compounds read low 1.03 | S. cerevisiae deletion strains, locus YPL051W, strain arl3, active compounds read low 1 | S. cerevisiae deletion strains, locus YPL055C, strain LGE1, active compounds read low 1.02 | S. cerevisiae deletion strains, locus YPL078C, strain atp4, active compounds read low 0.989 | S. cerevisiae deletion strains, locus YPL106C, strain sse1, active compounds read low 1.04 | S. cerevisiae deletion strains, locus YPL240C, strain hsp82, active compounds read low 1.01 | S. cerevisiae deletion strains, locus YPL241C, strain CIN2, active compounds read low 1.01 | S. cerevisiae deletion strains, locus YPL256C, strain CLN2, active compounds read low 1.07 | S. cerevisiae deletion strains, locus YPR119W, strain clb2, active compounds read low 1.02 | S. cerevisiae deletion strains, locus YPR141C, strain kar3, active compounds read low 1.03 | S. cerevisiae deletion strains, locus YPR163C, strain tif3, active compounds read low 1.02 | S. cerevisiae deletion strains, locus YPR167C, strain met16, active compounds read low 1.03 | S. cerevisiae deletion strains, strain wtn01, active compounds read low 1.02 | S. cerevisiae strains, strain wild type, active compounds read low 1.01
